# From PubChem BioAssay (Tox21)
# Several values for one entry are separate records, joined by “and”; a condition that tells them apart may be missing. Equal values may be shown once. Results filed as inconclusive are left out. Where a call stands in place of a potency, no number is given. Activity calls are given as the source filed them. Unless noted, calls follow the shape of the full dose curve.
# Key:
# [1] = Nuclear factor erythroid 2-related factor 2/antioxidant responsive element (Nrf2/ARE) small molecule agonists: qHTS cell viability counter screen in human keratinocytes (AID 1919968; active = well fitted curve in the direction sought with a large enough effect in the repeat runs; an effect the other way counts as inactive or inconclusive; also: nearly all actives have a fitted effect of over 55% in size; also: potency is read from the fitted curve at half-maximal effect)
# How it was run: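 Viability counter-screen: KeratinoSens reporter cells, DMSO-delivered compounds, 23 h at 37 C, CellTiter-Fluor fluorescence.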
# [2] = Nuclear factor erythroid 2-related factor 2/antioxidant responsive element (Nrf2/ARE) small molecule agonists: luciferase reporter gene qHTS assay in human keratinocytes (AID 1919969); also: nearly all actives have a fitted effect of over 35% in size; also: potency is read from the fitted curve at half-maximal effect
# [3] = target: Gonadotropin-releasing hormone receptor (Homo sapiens) (UniProt P30968); experiment: Human gonadotropin-releasing hormone receptor (GnRHR) small molecule agonists, calcium flux assay in GnRHR-HEK293 cells (AID 1920063); also: nearly all actives have a fitted effect of over 35% in size
# Chain of Gonadotropin-releasing hormone receptor (Homo sapiens) (P30968 whole entry, looked up): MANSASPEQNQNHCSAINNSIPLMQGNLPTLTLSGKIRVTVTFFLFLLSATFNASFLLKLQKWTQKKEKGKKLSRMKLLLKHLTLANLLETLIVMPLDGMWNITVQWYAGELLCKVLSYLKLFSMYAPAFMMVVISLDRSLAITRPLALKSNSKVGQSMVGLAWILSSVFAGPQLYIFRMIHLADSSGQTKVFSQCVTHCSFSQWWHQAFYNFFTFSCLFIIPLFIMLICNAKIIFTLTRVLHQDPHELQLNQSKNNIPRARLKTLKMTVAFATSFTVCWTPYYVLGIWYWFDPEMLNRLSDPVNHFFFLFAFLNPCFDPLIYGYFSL
# How it was run: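 Tox21-format agonist screen using human GnRHR-expressing HEK293 cells and a fluorescent calcium dye; kinetic 3-min fluorescence reading after compound addition, 15-point concentration series run in triplicate.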
# [4] = target: KiSS-1 receptor (Homo sapiens) (UniProt Q969F8); experiment: Human kisspeptin (KISS1R) small molecule agonists, calcium flux assay in KISS1R-HEK293 cells (AID 1920064; active = well fitted curve in the direction sought with a large enough effect in the repeat runs; an effect the other way counts as inactive or inconclusive)
# Chain of KiSS-1 receptor (Homo sapiens) (Q969F8 whole entry, looked up): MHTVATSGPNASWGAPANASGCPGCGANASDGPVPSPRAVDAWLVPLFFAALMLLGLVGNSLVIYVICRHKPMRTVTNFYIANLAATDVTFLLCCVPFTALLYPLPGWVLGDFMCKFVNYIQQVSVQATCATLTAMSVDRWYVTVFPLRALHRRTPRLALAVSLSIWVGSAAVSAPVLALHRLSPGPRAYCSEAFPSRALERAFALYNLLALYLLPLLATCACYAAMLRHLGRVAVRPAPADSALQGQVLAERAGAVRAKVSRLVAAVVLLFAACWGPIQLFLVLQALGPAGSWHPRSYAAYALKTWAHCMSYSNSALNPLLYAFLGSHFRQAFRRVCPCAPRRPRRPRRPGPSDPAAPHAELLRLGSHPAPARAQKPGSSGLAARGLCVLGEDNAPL
# How it was run: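 Intracellular calcium mobilization in KISS1R-HEK293 cells was recorded by fluorescence (Ex/Em 480/540) for 3 min following compound addition to cells pre-loaded 1 h with calcium dye.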
# [5] = G protein-coupled receptor (GPCR) small molecule agonists, calcium flux assay: HEK293 wild type cell line counter screen (AID 1920065)
# How it was run: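 In this agonist-mode screen, ATP is the positive control and DMSO the vehicle. Cells grow 18 h before a 1 h dye incubation at 37 C; signal is taken at Ex/Em 480/540 over 3 min.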
# [6] = p53 small molecule agonists, cell-based qHTS assay with human liver microsomes (AID 1963577);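 also: p53 response element beta-lactamase reporter cells with liver microsomes plus NADPH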
# How it was run: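 Reporter activation was measured by LiveBLAzer fluorescence intensity in p53RE-bla cells, which had been exposed to compounds for 16 h at 37 C alongside 0.5 mg/mL human liver microsomes and 0.5 mg/mL NADPH (final concentrations).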
# [7] = p53 small molecule agonists, cell-based qHTS assay with rat liver microsomes (AID 1963578)
# How it was run: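 Compound in DMSO added to p53RE-bla cells 5 h post-plating; rat microsomes/NADPH 0.5 mg/mL final; 16 h, 37 C; LiveBLAzer 2 h RT.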
# [8] = p53 small molecule agonists, cell-based qHTS assay with human liver microsomes: qHTS cell viability counter screen (AID 1963579); also: nearly all actives have a fitted effect of over 45% in size
# How it was run: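 HLM-supplemented (0.5 mg/mL final) and NADPH-supplemented (0.5 mg/mL final) p53RE-bla cultures, 4,000 cells per well, were dosed with compounds in DMSO for 16 h at 37 C; luminescent ATP detection (CellTiter-Glo, 30 min, room temperature) quantified surviving cells.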
# [9] = p53 small molecule agonists, cell-based qHTS assay with rat liver microsomes: qHTS cell viability counter screen (AID 1963580); also: nearly all actives have a fitted effect of over 45% in size
# How it was run: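 Viability is assessed in parallel with the p53 reporter read: HCT-116 p53RE-bla cells receive compounds plus rat microsomes and NADPH (0.5 mg/mL final apiece), incubate 16 h at 37 C, and then CellTiter-Glo luminescence is recorded.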
# [10] = p53 small molecule agonists, cell-based qHTS assay: qHTS cell viability counter screen (AID 1963581); also: nearly all actives have a fitted effect of over 45% in size
# How it was run: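 Compounds are pinned onto HCT-116 p53RE-bla cells and left 16 h at 37 C. Following the reporter FRET read, ATP is quantified by CellTiter-Glo luminescence after 30 min at room temperature.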
# [11] = p53 small molecule agonists, cell-based qHTS assay (AID 1963582; active = well fitted activation curve with a large enough effect in the signal ratio in the repeat runs, not every such curve was filed as active; the % refers to the signal ratio)
# How it was run: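 Agonist activity was scored from beta-lactamase FRET fluorescence in p53RE-bla cells treated 16 h at 37 C with compounds in DMSO, substrate incubation being 2 h at room temperature.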
# [12] = target: 5-hydroxytryptamine receptor 2A (Homo sapiens) (UniProt P28223); experiment: 5-hydroxytryptamine receptor 2A (HTR2A) small molecule antagonists, cell-based qHTS assay (AID 1963586); also: nearly all actives have a fitted effect of over 45% in size; also: potency is read from the fitted curve at half-maximal effect
# Chain of 5-hydroxytryptamine receptor 2A (Homo sapiens) (P28223 whole entry, looked up): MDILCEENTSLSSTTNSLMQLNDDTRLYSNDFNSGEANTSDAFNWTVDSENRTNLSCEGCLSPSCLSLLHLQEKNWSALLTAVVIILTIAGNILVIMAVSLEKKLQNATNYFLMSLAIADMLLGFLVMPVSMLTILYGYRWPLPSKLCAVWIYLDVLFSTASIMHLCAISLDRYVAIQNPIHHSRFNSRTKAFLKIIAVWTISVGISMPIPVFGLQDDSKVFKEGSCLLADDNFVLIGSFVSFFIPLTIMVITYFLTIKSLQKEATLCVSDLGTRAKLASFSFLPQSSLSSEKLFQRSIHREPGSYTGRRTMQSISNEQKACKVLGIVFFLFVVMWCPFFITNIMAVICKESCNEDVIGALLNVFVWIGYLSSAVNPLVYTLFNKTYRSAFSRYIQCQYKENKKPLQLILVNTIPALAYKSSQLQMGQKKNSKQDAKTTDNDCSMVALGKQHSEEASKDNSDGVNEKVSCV
# How it was run: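 Antagonist-mode intracellular calcium assay: DOI (4 nM) added after 5 min compound pre-incubation at room temperature to dye-loaded HTR2A-CHO cells. Fluorescence followed for 3 min, sampled every second.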
# [13] = target: 5-hydroxytryptamine receptor 2A (Homo sapiens) (UniProt P28223); experiment: 5-hydroxytryptamine receptor 2A (HTR2A) small molecule agonists, cell-based qHTS assay (AID 1963587); also: nearly all actives have a fitted effect of over 30% in size
# How it was run: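 CHO cells stably expressing human HTR2A, plated 18 h, loaded with calcium dye 1 h at 37 C. Agonist mode: compounds added and intracellular calcium fluorescence recorded kinetically for 2 min at 1 sec intervals.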
# [14] = target: Muscarinic acetylcholine receptor M1 (Homo sapiens) (UniProt P11229); experiment: Cholinergic receptor muscarinic 1 (CHRM1) small molecule antagonists, cell-based qHTS assay (AID 1963588); also: nearly all actives have a fitted effect of over 40% in size
# Chain of Muscarinic acetylcholine receptor M1 (Homo sapiens) (P11229 whole entry, looked up): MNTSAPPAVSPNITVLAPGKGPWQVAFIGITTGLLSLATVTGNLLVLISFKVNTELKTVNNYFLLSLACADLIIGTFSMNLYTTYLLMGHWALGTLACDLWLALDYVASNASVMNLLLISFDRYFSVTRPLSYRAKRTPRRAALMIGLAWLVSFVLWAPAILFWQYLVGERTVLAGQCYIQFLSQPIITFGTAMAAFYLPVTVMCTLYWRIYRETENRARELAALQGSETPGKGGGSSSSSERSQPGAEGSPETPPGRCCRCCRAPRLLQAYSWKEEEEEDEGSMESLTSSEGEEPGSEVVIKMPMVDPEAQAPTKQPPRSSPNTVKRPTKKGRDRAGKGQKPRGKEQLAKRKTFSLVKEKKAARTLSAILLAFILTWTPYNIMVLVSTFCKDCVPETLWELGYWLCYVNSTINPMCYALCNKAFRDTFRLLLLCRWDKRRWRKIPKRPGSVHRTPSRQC
# How it was run: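 CHRM1-CHO calcium-flux assay, antagonist mode. Cells were seeded 18 h, dye-loaded 1 h at 37 C and given compound for 5 min at RT, then acetylcholine was added at 50nM. FDSS fluorescence was read 3 min; 15 concentrations, three runs.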
# [15] = cAMP Responsive Elements (CRE) small molecule agonists, cell-based qHTS assay (AID 1963590)
# How it was run: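 FRET-based beta-lactamase readout (LiveBLAzer B/G, 2 h RT) quantified CRE activation in HEK 293T CRE-bla cells after 3 h treatment with DMSO-dissolved compounds.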
# [16] = cAMP Responsive Elements (CRE) small molecule antagonists, cell-based qHTS assay (AID 1963591; active = well fitted inhibition curve with a large enough effect in the signal ratio in the repeat runs, not every such curve was filed as active; the % refers to the signal ratio)
# How it was run: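 qHTS in CRE-bla HEK 293T cells: compound in DMSO, then 0.25 uM NKH477 (final), 3 h at 37 °C/5% CO2; beta-lactamase FRET read-out after 2 h substrate incubation.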
# [17] = target: Beta-2 adrenergic receptor (Homo sapiens) (UniProt P07550); experiment: Adrenergic beta2 receptor (ADRB2) small molecule antagonists, cell-based qHTS assay (AID 1963592); also: series mostly up to about 92 µM; nearly all actives have a fitted effect of over 50% in size
# Chain of Beta-2 adrenergic receptor (Homo sapiens) (P07550 whole entry, looked up): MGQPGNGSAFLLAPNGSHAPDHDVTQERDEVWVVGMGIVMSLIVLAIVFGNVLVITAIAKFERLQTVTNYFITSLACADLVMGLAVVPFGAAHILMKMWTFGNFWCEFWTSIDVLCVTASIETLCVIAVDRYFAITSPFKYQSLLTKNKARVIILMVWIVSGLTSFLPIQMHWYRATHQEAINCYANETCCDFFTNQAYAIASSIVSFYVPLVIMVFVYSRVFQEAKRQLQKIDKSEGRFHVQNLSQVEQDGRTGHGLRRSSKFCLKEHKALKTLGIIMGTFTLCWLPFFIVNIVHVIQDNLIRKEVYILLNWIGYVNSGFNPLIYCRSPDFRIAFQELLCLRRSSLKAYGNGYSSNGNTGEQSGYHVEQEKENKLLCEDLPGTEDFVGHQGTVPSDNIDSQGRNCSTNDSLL
# How it was run: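 Cells (CHO, stable ADRB2 overexpression) incubated 18-20hr at 37C; compounds added from DMSO; agonist mix (1nM isoproterenol, 100uM IBMX, 25uM Ro-20-1724) added; 0.5hr RT; d2-cAMP and anti-cAMP-cryptate added; 1hr RT; 665/615 nm read.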
# [18] = target: D(2) dopamine receptor (Homo sapiens) (UniProt P14416); experiment: Dopamine D2 receptor (DRD2) small molecule agonists, cell-based qHTS assay (AID 1963594); also: nearly all actives have a fitted effect of over 35% in size
# Chain of D(2) dopamine receptor (Homo sapiens) (P14416 whole entry, looked up): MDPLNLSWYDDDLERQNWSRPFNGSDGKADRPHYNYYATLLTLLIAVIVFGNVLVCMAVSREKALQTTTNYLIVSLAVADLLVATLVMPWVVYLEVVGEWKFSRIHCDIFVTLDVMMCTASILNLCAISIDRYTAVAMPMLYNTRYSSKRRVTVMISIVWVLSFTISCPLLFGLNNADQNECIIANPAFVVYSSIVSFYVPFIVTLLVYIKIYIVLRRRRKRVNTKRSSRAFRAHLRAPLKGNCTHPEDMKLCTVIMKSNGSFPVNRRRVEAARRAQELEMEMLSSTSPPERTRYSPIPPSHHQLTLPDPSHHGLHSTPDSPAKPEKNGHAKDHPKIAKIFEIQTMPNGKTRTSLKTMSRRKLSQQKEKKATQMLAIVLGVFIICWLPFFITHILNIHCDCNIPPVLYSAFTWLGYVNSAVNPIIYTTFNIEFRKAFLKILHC
# How it was run: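 HEK293 cells stably expressing human DRD2, pre-treated with PDE inhibitor Ro20-1724 (0.1 mM final) and compound 10 min at room temperature, then stimulated with NKH477 (200nM […]) for 30 min. cAMP read by HTRF (665/620 nm).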
# [19] = target: D(2) dopamine receptor (Homo sapiens) (UniProt P14416); experiment: Dopamine D2 receptor (DRD2) small molecule antagonists, cell-based qHTS assay (AID 1963595; active = well fitted inhibition curve with a large enough effect in the signal ratio in the repeat runs, with a control signal flat; the % refers to the signal ratio)
# How it was run: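 HEK293 cells stably expressing DRD2, preincubated with 0.1 mM Ro20-1724 and compounds 10 min, were stimulated with 200 nM NKH477 plus 12 nM quinpirole for 30 min at room temperature; cAMP measured by HTRF (665/620 nm).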
# [20] = target: Muscarinic acetylcholine receptor M1 (Homo sapiens) (UniProt P11229); experiment: Cholinergic receptor muscarinic 1 (CHRM1) small molecule agonists, cell-based qHTS assay (AID 1963589); also: nearly all actives have a fitted effect of over 35% in size
# How it was run: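 Stable CHRM1-CHO cells (human receptor) were incubated 18 h, dye-loaded for 1 h at 37 C and exposed to test compounds for agonist activity, with calcium-dependent fluorescence followed kinetically.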
SMILES,Potency [1],Potency [2],Potency [3],Potency [4],Potency [5],Potency [6],Potency [7],Potency [8],Potency [9],Potency [10],Potency [11],Potency [12],Potency [13],Potency [14],Potency [15],Potency [16],Potency [17],Potency [18],Potency [19],Potency [20]
Cc1cccc([N+](=O)[O-])c1,inactive,inactive,inactive,inactive,inactive,inactive,inactive,inactive,inactive,inactive,inactive,inactive,inactive,inactive,inactive,inactive,inactive,inactive,inactive,–
NNC(=S)NN,6.28 µM (active) and 30.6 µM (active),2.5 µM (active),inactive,inactive,inactive,inactive,inactive,inactive,inactive,inactive,inactive,inactive,inactive,inactive,–,inactive,inactive,inactive,inactive,inactive
CN(CCO)CCO,inactive,inactive,inactive,inactive,inactive,inactive,inactive,inactive,inactive,inactive,inactive,inactive,inactive,inactive,–,inactive,inactive,inactive,inactive,inactive
CCCCN(CCCCO)N=O,inactive,inactive,inactive,inactive,inactive,inactive,inactive,inactive,inactive,inactive,inactive,inactive,inactive,inactive,–,inactive,inactive,inactive,inactive,inactive
CCOP(=O)(OCC)OCC,inactive,inactive,inactive,inactive,inactive,inactive,inactive,inactive,inactive,inactive,inactive,inactive,inactive,inactive,–,inactive,inactive,inactive,inactive,inactive
O=C(CCl)c1ccccc1,inactive,62 µM (active) and 54.5 µM (active),inactive,inactive,inactive,inactive,inactive,inactive,inactive,inactive,inactive,inactive,inactive,inactive,inactive,inactive,inactive,inactive,inactive,–
CC(C)c1ccc(NC(=O)N(C)C)cc1,inactive,inactive,inactive,inactive,inactive,inactive,inactive,inactive,inactive,inactive,inactive,inactive,inactive,–,inactive,inactive,inactive,inactive,inactive,inactive
COc1cc(N)c(Cl)cc1C(=O)NC1CN2CCC1CC2 (centres undefined),inactive,inactive,inactive,inactive,inactive,inactive,inactive,inactive,inactive,inactive,inactive,5.79 µM (active),inactive,–,inactive,inactive,inactive,inactive,–,inactive
C1CCC(NC2CCCCC2)CC1,inactive,inactive,inactive,inactive,inactive,inactive,inactive,inactive,inactive,inactive,inactive,inactive,inactive,inactive,inactive,inactive,inactive,inactive,inactive,–
COP(=O)(O)OC,inactive,inactive,inactive,inactive,inactive,inactive,inactive,inactive,inactive,inactive,inactive,inactive,inactive,inactive,–,inactive,inactive,inactive,inactive,inactive
CN1CC[C@]23c4c5ccc(O)c4O[C@H]2[C@@H](O)CC[C@H]3[C@H]1C5,inactive,inactive,inactive,inactive,inactive,inactive,inactive,inactive,inactive,inactive,inactive,inactive,inactive,–,–,inactive,inactive,inactive,inactive,inactive
COC(=O)c1sccc1S(=O)(=O)NC(=O)Nc1nc(C)nc(OC)n1,inactive,inactive,inactive,inactive,inactive,inactive,inactive,inactive,inactive,inactive,inactive,inactive,–,inactive,inactive,inactive,inactive,inactive,inactive,inactive
N#Cc1cc([N+](=O)[O-])ccc1N,inactive,inactive,inactive,inactive,inactive,inactive,inactive,inactive,inactive,inactive,inactive,inactive,–,–,–,–,inactive,inactive,–,inactive
CCCSC(=O)Cl,inactive,inactive,inactive,inactive,inactive,inactive,inactive,inactive,inactive,inactive,inactive,inactive,–,inactive,inactive,inactive,inactive,–,inactive,inactive
